Shown are actives, neighbours in structure and some others; about 2.6% of the full set was active somewhere.
BRCA1 expr up: qHTS Assay to Identify Small Molecule Activators of BRCA1 Expression; MCF7-BRCA1-FFLuc reporter, luminescence, 48 h; response scale: scaled: vehicle 0%, 10 µM genistein 100%; Potency, µM (series often up to 46.1 µM), inactives show at the top dose activation, usual class: activators; actives 1.1% (n = 380,000); also: nearly all actives have a fitted effect of over 80% in size
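Cells: MCF7-BRCA1-FFLuc, 2000/well. Exposure: 48 h, 37 °C, 5% CO2. Read: luminescence, 15 min post-substrate. Controls: genistein 10 microM (maximal activation), DMSO (neutral).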
GLP-1R inv ag: qHTS of GLP-1 Receptor Inverse Agonists (Inhibition Mode); Potency, µM (top dose mostly 38.3 µM), inactives show at the top dose activity change, negative = inhibition, usual class: inhibitors; AID 624417, 2012; HEK293 GLP-1R CRE-luciferase, luminescence, 24 h; GLP-1R form is constitutively active; actives 1.6% (n = 410,000); also: % is scaled to controls: 0 for no effect and ±100 for the full control effect; nearly all actives have a fitted effect of over 55% in size
Target sequence (P43220 whole entry, looked up): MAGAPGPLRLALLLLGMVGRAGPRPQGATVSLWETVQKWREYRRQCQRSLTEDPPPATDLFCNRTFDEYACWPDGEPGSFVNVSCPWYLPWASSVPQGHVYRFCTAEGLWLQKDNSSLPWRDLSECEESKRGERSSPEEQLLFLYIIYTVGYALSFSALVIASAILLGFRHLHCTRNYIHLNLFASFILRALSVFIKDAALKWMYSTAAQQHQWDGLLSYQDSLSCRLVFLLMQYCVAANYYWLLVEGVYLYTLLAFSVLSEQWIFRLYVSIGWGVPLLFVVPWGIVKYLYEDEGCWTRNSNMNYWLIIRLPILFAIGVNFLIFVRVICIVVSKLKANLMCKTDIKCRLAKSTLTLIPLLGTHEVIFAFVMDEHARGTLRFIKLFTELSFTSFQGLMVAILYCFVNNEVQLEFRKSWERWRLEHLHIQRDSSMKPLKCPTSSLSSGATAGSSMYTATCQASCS
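Constitutively active GLP-1R drives a cAMP-responsive luciferase in stably transfected HEK293 cells; test compounds are added after overnight (12 h) attachment and left 24 hr, and signal loss in luminescence marks inhibition.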
GLP1R ag: qHTS of GLP-1 Receptor Agonists | Glucagon-like peptide 1 receptor (Homo sapiens), P43220 | HEK293 GLP-1R CRE-luciferase, luminescence, 4-6 h; cells express a hypersensitive GLP-1R form | Potency, µM (titrated, usually from 45.6 µM), for inactives: at the highest dose activation, hits mostly activators | actives 0.007% (n = 380,000); also: % of control where 0% means no effect
HEK293 tox: qHTS of GLP-1 Receptor Inverse Agonists: Cytotox Screen | actives 0.13% (n = 410,000) | HEK293 cAMP-luciferase reporter cells, luminescence, 24 h | Potency, µM (doses to about 38.3 µM), for inactives: at the highest dose activity change, negative = inhibition, actives largely listed as inhibitors;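 also: loss of luciferase light is scored as toxicity; % is scaled to controls: 0 for no effect and ±100 for the full control effect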
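Luminescence readout: signal drop marks cytotoxicity. Plated cells grew 12 h at 37 °C, 5% CO2, received 23 nL compound for 24 h, then got luciferase reagent, read after 12 min at RT.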
Starred values were filed as active, the others as inactive; i = inactive; u = inconclusive; x = no result given; [ ] = dose if it differs, or a comment. Calls follow the shape of the dose curve; as a rule, active = well fitted curve in the direction sought with a large enough effect; inconclusive = small, poorly fitted or top-dose-only effect, or another doubt; inactive = no such curve, though single readings can be large; an effect the other way counts as inactive or inconclusive. Potency is read from the fitted curve at half-maximal effect.

SMILES | BRCA1 expr up | GLP-1R inv ag | GLP1R ag | HEK293 tox
OC1CCN(C(=S)NCCc2ccccc2)CC1 | 24% | 12% | 5% | 7%
Cc1cc(C)cc(NC(=O)c2sc3nc(C)cc(C)c3c2N)c1 | 4µM* | 19% | 22% | 48%
Cn1cnc2c(=O)oc3ccc(S(=O)(=O)Nc4ccc(F)cc4)cc3c21 | x | 6% | x | -6%
O=C1c2ccsc2SCCN1Cc1ccc(Cl)cc1Cl | -22% | u | -3% | -6%
COC(=O)c1nc(NC(=S)NC(=O)c2cccs2)sc1C | -52% | -5% | 1% | -8%
COc1ccc(Cl)cc1NC(=O)CSc1nccn1-c1ccc(Cl)cc1 | x | -10% | x | -9%
Cc1[nH]nc2ncc(C(=O)c3ccccc3O)cc12 | 12% | 10µM* | -11% | -5%
CCc1ccccc1N(c1nc(-c2ccc(OC)c(OC)c2)no1)c1nc(-c2ccc(OC)c(OC)c2)no1 | -7% | -12% | 1% | 2%
CCOC(=O)c1c(NC(=S)N2CCOCC2)sc2c1CCN(C(=O)OCC)C2 | -83% | 10µM* | 10% | u
CCn1ccc(C(=O)Nc2ccc(Cl)cn2)n1 | 2.5µM* | -8% | 6% | -19%
Ic1ccc(Nc2nc(NCCN3CCOCC3)nc(N3CCOCC3)n2)cc1 | -43% | x | x | x
C[C@H]1CN([C@@H](C)CO)C(=O)Cc2cc(NC(=O)CCC(F)(F)F)ccc2O[C@H]1CN(C)Cc1ccc(-c2ccccc2)cc1 | -93% | 4.5µM* | -1% | 2%
Cc1cc(Nc2ccc(Cl)cc2)n(-c2cccc(Cl)c2)n1 | -60% | 7.9µM* | -4% | 64%
O=C(COC(=O)c1ccc(S(=O)(=O)C(F)F)cc1)Nc1cccnc1Cl | -4% | 10% | 4% | 4%
Cc1cccnc1NC(=O)c1ccc(OCC2CCCO2)cc1 (centres undefined) | 40% | 1% | 13% | -3%
Cc1ccc(NC2c3ncccc3C(=O)N2Cc2ccco2)c(C)c1 (centres undefined) | 3% | 15% | -5% | 3%
CCC(C)(C)C1CCC2(CC1)NC(=O)N(CC(=O)NCCc1ccc(OC)c(OC)c1)C2=O (centres undefined) | -34% | u | 17% | -24%
CCOC(=O)c1cnc(-n2nc(C)cc2C)nc1NCCc1ccccc1 | -27% | u | -3% | u
CC(C)(C)NC(=O)C1c2ccccc2OCC(=O)N1Cc1ccccc1 (centres undefined) | 21% | 0% | 6% | 2%
C=CCNc1nc(NC2CCN(C)CC2)c2cc(OC)c(OC)cc2n1 | -3% | x | x | x
CCOC(=O)c1cc(-c2ccc(F)cc2)n(CCC(=O)NCc2ccc(C)cc2)c1C | x | 10µM* | x | -6%
Cc1cccc(N(CC(=O)NCCSCc2cccc(Cl)c2)S(=O)(=O)c2ccccc2)c1C | -60% | u | -9% | -10%
CCN(CC(=O)Nc1ccc2c(c1)OCCO2)C(=O)CC(NC(C)=O)c1ccccc1 (centres undefined) | 18% | 4% | 3% | -2%
Cc1nnc(NC(=O)c2cc3ccccc3o2)s1 | 7.1µM* | 14% | 10% | -5%
CCN(CC)c1ccc2nc3ccccc3[n+](CC)c2c1 | -90% | u | -1% | 11µM*
SMILES | BRCA1 expr up | GLP-1R inv ag | GLP1R ag | HEK293 tox
CN(CC(=O)NCCCc1ccccc1)Cc1ccc(Br)cc1 | 3% | u | 1% | 0%
O=C1C2C3C=CC(CC3)C2C(=O)N1/N=C/c1c[nH]c2ccccc12 (centres undefined) | 8.9µM* | 3%[7.66 µM] | 6% | 2%[7.66 µM]
C=CCc1ccccc1OCC(O)CN1CCN(c2ccccc2OC)CC1 (centres undefined) | -9% | u | 2% | -24%
Cc1ccc(-c2nnc(Nc3ccc(C(=O)N(C)C)cc3)c3ccccc23)cc1S(=O)(=O)N(C)C | x | -15% | x | -11%
Cn1nc(C(C)(C)C)cc1C(=O)N1CCCC(C)(C(=O)NS(=O)(=O)C2CC2)C1 (centres undefined) | -3% | 10% | -3% | -5%
CC(C)c1ccc(NC(=O)c2cccn2-c2nnc(N3CCCCC3)s2)cc1 | x | u | x | 8%
COc1ccc(-n2c(C)cc(/C=C3\SC(=O)NC3=O)c2C)cc1 | 11µM* | 11% | 5% | -3%
CC(C)(C)NC(=O)C(c1ccc(C(F)(F)F)cc1)n1c(=O)c(-c2cc3ccccc3[nH]2)nc2ccccc21 (centres undefined) | x | 2.8µM* | x | i
O=C(CC(=O)c1ccccc1)Nc1cccnc1Cl | 7.1µM* | 20% | 6% | 3%
CCCCOc1ccc(/C(N)=N/O)cc1 | 11µM* | 0% | 14% | 20%
CCC(=O)c1ccc(OCC(O)Cn2nc(C)cc2C)cc1 (centres undefined) | 0% | 12% | -2% | 0%
CCOC(=O)c1ccc(NC(=S)Nc2ccccc2)cc1 | 72% | u | 9% | 15%
CN(CCc1ccccn1)C(=O)CCc1nnc(CCCc2ccccc2)o1 | 13µM* | 20% | 11% | 1%
O=C(CCCCC(=O)NCCc1ccccc1)NCCc1ccccc1 | -4% | 24% | -2% | 1%
O=C(c1ccccc1)C1CN(c2ccccc2)CC1c1ccc(Cl)cc1 (centres undefined) | -1% | 0% | -9% | 13%
COc1ccc(C(=O)N/C(=C/c2cccs2)C(=O)N2CCN(C)CC2)cc1 | 1% | 6% | -3% | 4%
C(=C\c1nc(-c2cccnc2)no1)/c1ccccc1 | 2.8µM* | 4% | 3% | 11%
NC(=O)NCCC1=CCCCC1 | 5% | 2% | -1% | 13%
COc1ccc2c(-c3ccccc3)cc(N3CCOCC3)nc2c1 | -37% | 10µM* | 10% | 17%
CN(Cc1cccnc1)C(=O)c1cc(COc2ccc3c(c2)CCCC3)on1 | 68% | u | 8% | -2%
CC(C)COCc1ccc(O)c2ncccc12 | -79% | 4µM* | -1% | u
COc1ccc(O)c(/C=N/NC(=S)NCCc2ccccc2)c1 | -47% | 2.2µM* | 23% | 6%
N/C(=N\OC(=O)/C=C/c1ccccc1)c1cccnc1 | 10µM* | 6% | 9% | 4%
Cc1nc(-c2ccc3c(c2)OCCCO3)cs1 | 2.5µM* | -8% | 8% | -6%
Cc1cccc(NC(=O)CSc2nnc(-c3ccccc3C)o2)c1 | 13µM* | 3% | 8% | 2%
COc1cccc(-c2nnc(SCC(=O)N3CCOCC3)o2)c1 | 13µM* | 1% | -4% | -3%
O=C(CN1CCCC1)Nc1ccc(Oc2ccc(NC(=O)CN3CCCC3)cc2)cc1 | -41% | 1.8µM* | 6% | u
COc1ccc(C2=CSC3=C(C(=O)c4cccc(S(=O)(=O)N(C)C)c4)CCN23)cc1 | -12% | 1% | -1% | 7%
COc1ccccc1C(O)(c1ccccc1)C(CN1CCOCC1)c1ccccc1 (centres undefined) | -10% | 10µM* | -2% | -12%
